Data on seven compounds can be found in PubChem BioAssay (NCATS).

For test [1], the system named is Zika virus NS2B-NS3 protease. Nature of the test: Primary screen GU AMC qHTS for Zika virus inhibitors (AID 1347154).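 Also: 0% = no-inhibitor control and -100% = no-enzyme control; nearly all actives have a fitted effect of over 70% in size.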 The gist of the method:
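Unlinked Zika NS2B hydrophilic domain/NS3 protease domain noncovalent complex (25 nM final) in 10 mM Tris-HCl pH 8.0, 0.01% Tween 20, with AMC peptide substrate. Fluorescence (ex 340, em 450 nm) change over 15 min, room temperature; percent inhibition fitted to 4-parameter Hill equation.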
On the technique in general: Quantitative high-throughput screening tests each substance at several concentrations.

A short description of test [2]: Counterscreen qHTS for small molecule stabilizers of the endoplasmic reticulum resident proteome: GLuc-NoTag assay (AID 1508627).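 Also: SH-SY5Y cells given compound then 100 nM thapsigargin to empty ER calcium; series mostly up to about 76 µM; 0% = thapsigargin alone and -100% = DMSO vehicle control.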 The gist of the method:
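SH-SY5Y cells stably expressing constitutively secreted GLuc (no SERCaMP tag) were pre-incubated 5 h, treated with compound for 19 h, then 100 nM thapsigargin for 4 h at 37C; medium GLuc read by coelenterazine luminescence.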
For orientation: A counterscreen serves to expose hits that act by an unwanted route or on another target.

Test [3] in a line: Validation of Assay for Modulators of Lamin A Splicing (AID 1459; active = well fitted curve in the direction sought with a large enough effect in the signal ratio; the % refers to the signal ratio;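 also: cells exposed to compound for two days before reading; 0% is about no effect; ratio rise marks activators and ratio drop marks inhibitors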). Summed up:
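HeLa S3 lamin A-EGFP/DsRed2 stable clone, 600 cells/well, Opti-MEM 2% FBS; compounds by pin tool; 48 hrs, 37 °C/5% CO2; Acumen 488 nm scan, objects 10-100 um; GFP/RFP intensity ratio.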

For test [4], the target named is DNA repair nuclease/redox regulator APEX1 (Homo sapiens) (UniProt P27695). The test can be described thus: qHTS Validation Assay for Inhibitors of the Human Apurinic/apyrimidinic Endonuclease 1 (APE1) (AID 1705;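 also: TAMRA fluorescence gain over two minutes as APE1 cuts a quenched THF abasic duplex; series mostly up to about 57 µM; % is scaled to controls: 0 for no effect and ±100 for the full control effect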). Summed up: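 qHTS, 1536-well. APE1 + cpd 15 min RT → 50 nM TAMRA/BHQ-2 THF-abasic dsDNA substrate → kinetic fluorescence, 3 reads/60 s; delta(read3−read1) = reaction progress. No-enzyme buffer = negative control.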

Test [5] in a line: Counterscreen for APE1 Inhibitors: Fluorescent Dye Displacement Validation Assay (AID 1707).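 Also: plate controls were ThO with dsDNA and no compound for no effect and ThO without dsDNA for full effect.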 The gist of the method: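 Compounds are scored by their ability to displace Thiazole Orange (250 nM) from a 50 nM TAMRA-tagged duplex bearing a tetrahydrofuran abasic site. Buffer is 50 mM Tris-HCl pH7.5, 50mM NaCl, 2 mM MgCl2, 0.01% Tween-20.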
The target in test [6] is Endonuclease 4 (Escherichia coli (strain K12)) (UniProt P0A6C1). The test can be described thus: Counterscreen for APE1 Inhibitors: qHTS Validation Assay for Inhibitors of Endonuclease IV (AID 1708). Also: % is scaled to controls: 0 for no effect and ±100 for the full control effect. Summed up:
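2 nM enzyme was preincubated with compounds for 15 min at room temperature in 50 mM Tris-HCl pH 7.5, 50 mM NaCl, 2 mM MgCl2, 1 mM DTT, 0.01% Tween-20. 50 nM THF-abasic TAMRA/BHQ-2 duplex substrate started the reaction.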

Test [7] can be described thus: qHTS for differential inhibitors of proliferation of Plasmodium falciparum line 7G8 (AID 1815).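 Also: potency is read from the fitted curve at half-maximal effect; parasite growth measured after three days of incubation.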
Test [8] is described as follows: qHTS for differential inhibitors of proliferation of Plasmodium falciparum line GB4 (AID 1816).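 Also: potency is read from the fitted curve at half-maximal effect; parasite growth measured after 72 h incubation.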 Particulars: Potency: Plasmodium falciparum GB4 proliferation inhibition.
Test [9] can be described thus: qHTS for differential inhibitors of proliferation of Plasmodium falciparum line 3D7 (AID 1876). Also: potency is read from the fitted curve at half-maximal effect.
Test [10] can be described thus: qHTS for differential inhibitors of proliferation of Plasmodium falciparum line Dd2 (AID 1882). Also: potency is read from the fitted curve at half-maximal effect; nearly all actives have a fitted effect of over 65% in size. Conditions: Potency: Plasmodium falciparum Dd2 proliferation inhibition. Summed up: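 SYBR Green I DNA fluorescence read-out, ex 485/em 535 nm. Signals were normalized to 0.29 uM artemisinin and DMSO wells, then corrected using vehicle-only plates flanking each stack. Parasite growth ran 72 h in erythrocytes before lysis.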

Test [11] is described as follows: qHTS for differential inhibitors of proliferation of Plasmodium falciparum line W2 (AID 1883).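 Also: potency is read from the fitted curve at half-maximal effect; parasites grown with compound for 72 h before lysis and staining.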 Particulars: Potency: Plasmodium falciparum W2 proliferation inhibition.
Test [12] can be described thus: qHTS for differential inhibitors of proliferation of Plasmodium falciparum line HB3 (AID 1886).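 Also: potency is read from the fitted curve at half-maximal effect; parasites grown with compound for 72 h before SYBR Green readout.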 Conditions: Potency: Plasmodium falciparum HB3 proliferation inhibition.
In test [13] the target is ATP-dependent DNA helicase Q1 (Homo sapiens) (UniProt P46063). The test can be described thus: qHTS Validation Assay for Inhibitors of RecQ-Like Dna Helicase 1 (RECQ1) (AID 2353).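 Also: plate controls were DMSO vehicle for no effect and enzyme-free control for full effect.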 Summed up: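 50 nM RECQ1T1 preincubated 15 min with compound in Tris pH 8.0 buffer with MgCl2, DTT, Tween-20 and 2.5 ug/ml poly(dI-dC); started with 200 nM TAMRA/BHQ-2 forked duplex and 2 mM ATP. Unwinding read as fluorescence (525/598 nm), two reads 2 h apart.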

The nature of test [14]: Validation screen for small molecules that induce DNA re-replication in MCF 10A normal breast cells (AID 463097). Also: 0% is about no effect; nearly all actives have a fitted effect of over 60% in size. Summed up:
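Image-based qHTS: normal breast cells are incubated with compound for 48 hr, stained with Hoechst, and scanned for total nuclear fluorescence. Compounds raising the fraction of nuclei with elevated DNA content count as re-replication inducers.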

Test [15] concerns the target M-phase phosphoprotein 8 (Homo sapiens) (UniProt Q99549). The test can be described thus: qHTS Validation Assay for Inhibitors for MPP8 Chromodomain Interactions with Methylated Histone Tails (AID 488949).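 Also: 50 nM MPP8 with 50 nM peptide preformed then compounds added for 30 min; AlphaScreen signal from MPP8 chromodomain bound to biotinylated H3K9me3 peptide; top concentration of the series differs between compounds; % is scaled to controls: 0 for no effect and ±100 for the full control effect; nearly all actives have a fitted effect of over 55% in size.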 Summed up: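 50 nM MPP8 + 50 nM b-H3K9me3 peptide, PBS pH 7.4/0.01% Tween-20, 30 min RT; + cpd 30 min RT; + AlphaScreen donor/Ni-chelate acceptor beads 10 ug/mL final, 30 min dark; luminescence read.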

Test [16] addresses Thyrotropin receptor (Homo sapiens) (UniProt P16473). Nature of the test: qHTS Assay for Antagonists of the Thyroid Stimulating Hormone Receptor (AID 488980). Also: series mostly up to about 58 µM; 0% is about no effect. The gist of the method: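 Readout is cAMP by HTRF competition between cellular cAMP and cAMP-d2 for a cryptate-labelled antibody. Antagonism was assessed in TSHR-transfected HEK293 cells stimulated with 4 nM TSH (EC80, final) in the presence of RO 20-1724.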

Test [17] addresses Thyrotropin-releasing hormone receptor (Homo sapiens) (UniProt P34981). The test can be described thus: qHTS for Small Molecule Agonists and Allosteric Enhancers of Human TRH Receptor: Validation Screen for Agonists (AID 493127;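 active = calcium activation more than 3 SD above the typical response in the agonist read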;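 also: intracellular calcium rise by fluo-8 fluorescence before TRH EC20 addition; 0% is about no effect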). Particulars: TRH receptor agonist cell assay; at 2 µM; hits give high values. Summed up: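 TRHR-expressing cells were plated overnight in serum-containing medium, then loaded with fluo-8 calcium dye at room temperature for 30 min–1.5 h. After a 10 s baseline, compound was pin-transferred and calcium fluorescence (ex 480/em 530) read kinetically for agonist response.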

The target of test [18] is Galactokinase (Homo sapiens) (UniProt P51570). The test can be described thus: qHTS Validation Assay for Inhibitors of Human Galactokinase (GALK) (AID 493189). Also: 0% is about no effect. Summed up: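 5 nM GALK / 100 uM galactose / 35 uM ATP, 20 mM HEPES pH8.0, 5 mM MgCl2, 60 mM NaCl, 1 mM DTT, 0.01% BSA (final). RT 1 h; Kinase-Glo Plus luminescence.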
A short description of test [19]: Validation screen for small molecules that induce DNA re-replication in SW480 colon adenocarcinoma cells (AID 504364). Also: 0% is about no effect. Summed up: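 SW480 cells seeded at 250 per well were exposed to compound or DMSO for 48 hr at 37 C, 5% CO2, then stained with Hoechst for 40 min. DNA content per nucleus was imaged (405 nm ex, 500-530 nm em).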
In test [20] the target is Voltage-gated inwardly rectifying potassium channel KCNH2 (Homo sapiens) (UniProt Q12809). Nature of the test: qHTS Assay for Small Molecule Inhibitors of the Human hERG Channel Activity (AID 588834).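 Also: top concentration of the series differs between compounds; % is scaled to controls: 0 for no effect and ±100 for the full control effect; lower thallium flux fluorescence means stronger hERG block; nearly all actives have a fitted effect of over 50% in size.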 Summed up: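 hERG-BacMam U2OS, 2000 cells/well; 0.7X FluxOR loading 1 hr RT dark; cpd ~10 min 37 °C; stim buffer; FDSS fluorescence 2 min @ 1 s; AC50 Hill fit.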
Test [21] can be described thus: Cell Viability qHTS for small molecule stabilizers of the endoplasmic reticulum resident proteome (AID 1508629).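 Also: human SH-SY5Y neuroblastoma cells carrying the GLuc-SERCaMP reporter; compound exposure about 46 h in total before the viability read; % is scaled to controls: 0 for no effect and ±100 for the full control effect.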 Particulars: cell viability counter-screen, 100 nM thapsigargin for final 4 h.

Values without a mark were called inactive. Results filed as inconclusive are left out. Calls of active or inactive are those of the source. Unless noted, calls follow the shape of the dose curve; as a rule, active = well fitted curve in the direction sought with a large enough effect; inconclusive = small, poorly fitted or top-dose-only effect, or another doubt; inactive = no such curve, though single readings can be large; an effect the other way counts as inactive or inconclusive.

ATP-dependent DNA helicase Q1 (Homo sapiens), sequence (P46063 whole entry, looked up): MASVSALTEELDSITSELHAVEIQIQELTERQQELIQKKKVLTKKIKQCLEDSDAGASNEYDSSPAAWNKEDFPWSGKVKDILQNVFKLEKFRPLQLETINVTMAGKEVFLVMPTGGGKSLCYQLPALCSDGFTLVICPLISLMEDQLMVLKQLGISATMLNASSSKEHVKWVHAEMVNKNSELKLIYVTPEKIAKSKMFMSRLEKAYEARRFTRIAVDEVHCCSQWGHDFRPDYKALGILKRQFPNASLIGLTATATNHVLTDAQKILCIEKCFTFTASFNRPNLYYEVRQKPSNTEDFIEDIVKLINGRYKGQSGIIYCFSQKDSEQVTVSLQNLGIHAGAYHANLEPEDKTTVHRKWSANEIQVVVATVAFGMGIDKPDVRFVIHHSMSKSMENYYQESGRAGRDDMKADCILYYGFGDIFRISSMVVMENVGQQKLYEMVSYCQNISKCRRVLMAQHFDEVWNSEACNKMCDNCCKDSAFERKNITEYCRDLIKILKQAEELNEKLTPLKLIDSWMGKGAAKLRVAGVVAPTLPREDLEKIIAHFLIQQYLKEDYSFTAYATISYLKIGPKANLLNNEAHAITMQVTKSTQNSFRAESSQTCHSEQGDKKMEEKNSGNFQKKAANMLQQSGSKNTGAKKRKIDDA
Thyrotropin receptor (Homo sapiens), sequence (P16473 whole entry, looked up): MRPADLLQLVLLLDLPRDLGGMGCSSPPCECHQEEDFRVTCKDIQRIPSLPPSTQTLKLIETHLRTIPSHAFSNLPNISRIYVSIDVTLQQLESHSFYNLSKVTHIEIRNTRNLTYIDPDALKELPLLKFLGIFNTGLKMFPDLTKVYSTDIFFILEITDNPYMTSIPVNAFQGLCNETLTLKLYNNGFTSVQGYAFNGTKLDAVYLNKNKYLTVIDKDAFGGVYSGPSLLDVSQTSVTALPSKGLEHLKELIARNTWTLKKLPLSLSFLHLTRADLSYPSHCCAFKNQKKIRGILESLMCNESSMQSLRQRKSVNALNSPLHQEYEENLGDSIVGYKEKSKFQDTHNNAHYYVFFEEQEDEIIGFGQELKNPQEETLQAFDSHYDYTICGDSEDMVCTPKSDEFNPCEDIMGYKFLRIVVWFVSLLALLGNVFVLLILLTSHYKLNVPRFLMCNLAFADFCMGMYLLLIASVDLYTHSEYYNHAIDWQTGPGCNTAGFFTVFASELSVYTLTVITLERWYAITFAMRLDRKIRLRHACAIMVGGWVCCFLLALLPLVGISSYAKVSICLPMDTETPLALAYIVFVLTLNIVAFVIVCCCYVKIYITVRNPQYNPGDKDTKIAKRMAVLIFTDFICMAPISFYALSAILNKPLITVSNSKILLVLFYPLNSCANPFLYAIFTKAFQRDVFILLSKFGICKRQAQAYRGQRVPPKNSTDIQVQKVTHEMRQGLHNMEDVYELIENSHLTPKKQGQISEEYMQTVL
DNA repair nuclease/redox regulator APEX1 (Homo sapiens), sequence (P27695 whole entry, looked up): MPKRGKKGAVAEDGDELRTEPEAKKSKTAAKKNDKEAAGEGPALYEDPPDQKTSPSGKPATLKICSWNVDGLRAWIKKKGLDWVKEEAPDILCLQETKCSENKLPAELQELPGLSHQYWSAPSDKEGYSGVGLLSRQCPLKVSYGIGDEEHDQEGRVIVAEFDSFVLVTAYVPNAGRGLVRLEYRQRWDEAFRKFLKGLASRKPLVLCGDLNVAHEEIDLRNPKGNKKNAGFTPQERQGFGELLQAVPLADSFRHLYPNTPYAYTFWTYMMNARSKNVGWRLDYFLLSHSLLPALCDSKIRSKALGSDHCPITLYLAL
Thyrotropin-releasing hormone receptor (Homo sapiens), sequence (P34981 whole entry, looked up): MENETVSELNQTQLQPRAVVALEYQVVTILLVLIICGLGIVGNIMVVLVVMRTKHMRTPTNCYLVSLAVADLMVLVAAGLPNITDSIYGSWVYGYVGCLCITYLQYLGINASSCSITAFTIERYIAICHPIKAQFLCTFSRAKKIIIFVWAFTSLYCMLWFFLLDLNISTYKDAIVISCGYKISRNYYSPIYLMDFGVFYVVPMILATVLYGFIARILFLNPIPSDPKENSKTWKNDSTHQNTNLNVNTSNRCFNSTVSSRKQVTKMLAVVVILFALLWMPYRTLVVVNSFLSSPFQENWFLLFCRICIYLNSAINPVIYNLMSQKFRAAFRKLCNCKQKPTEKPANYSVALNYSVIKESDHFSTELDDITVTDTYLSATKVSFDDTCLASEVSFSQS
Voltage-gated inwardly rectifying potassium channel KCNH2 (Homo sapiens), sequence (Q12809 whole entry, looked up): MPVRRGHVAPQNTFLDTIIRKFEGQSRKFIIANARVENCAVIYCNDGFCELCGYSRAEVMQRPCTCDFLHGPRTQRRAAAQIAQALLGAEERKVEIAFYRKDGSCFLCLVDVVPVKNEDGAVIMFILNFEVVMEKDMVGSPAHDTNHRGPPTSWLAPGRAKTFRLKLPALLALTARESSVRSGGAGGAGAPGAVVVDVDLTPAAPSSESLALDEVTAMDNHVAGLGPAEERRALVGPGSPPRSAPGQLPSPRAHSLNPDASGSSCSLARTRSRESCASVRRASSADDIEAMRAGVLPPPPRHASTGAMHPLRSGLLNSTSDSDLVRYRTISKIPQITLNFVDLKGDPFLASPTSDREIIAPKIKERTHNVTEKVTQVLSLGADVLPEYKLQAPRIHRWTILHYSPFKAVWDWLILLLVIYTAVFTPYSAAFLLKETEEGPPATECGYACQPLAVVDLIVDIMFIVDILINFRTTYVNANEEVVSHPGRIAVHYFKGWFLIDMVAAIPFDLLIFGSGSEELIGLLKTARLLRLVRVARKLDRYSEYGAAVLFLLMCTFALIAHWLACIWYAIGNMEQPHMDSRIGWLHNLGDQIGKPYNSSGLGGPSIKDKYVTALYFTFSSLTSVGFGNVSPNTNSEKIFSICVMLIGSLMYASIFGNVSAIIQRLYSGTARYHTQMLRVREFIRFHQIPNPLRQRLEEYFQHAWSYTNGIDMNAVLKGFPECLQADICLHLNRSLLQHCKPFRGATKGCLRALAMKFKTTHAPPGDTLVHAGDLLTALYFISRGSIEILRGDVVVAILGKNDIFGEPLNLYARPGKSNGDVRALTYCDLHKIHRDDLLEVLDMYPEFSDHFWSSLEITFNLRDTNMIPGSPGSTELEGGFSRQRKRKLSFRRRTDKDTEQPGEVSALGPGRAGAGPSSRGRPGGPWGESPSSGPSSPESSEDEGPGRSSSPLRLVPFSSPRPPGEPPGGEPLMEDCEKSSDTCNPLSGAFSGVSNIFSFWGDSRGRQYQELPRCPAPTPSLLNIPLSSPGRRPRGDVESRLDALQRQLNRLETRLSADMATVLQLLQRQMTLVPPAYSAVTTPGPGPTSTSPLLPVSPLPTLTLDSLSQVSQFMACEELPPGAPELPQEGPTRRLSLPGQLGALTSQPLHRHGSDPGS
Galactokinase (Homo sapiens), sequence (P51570 whole entry, looked up): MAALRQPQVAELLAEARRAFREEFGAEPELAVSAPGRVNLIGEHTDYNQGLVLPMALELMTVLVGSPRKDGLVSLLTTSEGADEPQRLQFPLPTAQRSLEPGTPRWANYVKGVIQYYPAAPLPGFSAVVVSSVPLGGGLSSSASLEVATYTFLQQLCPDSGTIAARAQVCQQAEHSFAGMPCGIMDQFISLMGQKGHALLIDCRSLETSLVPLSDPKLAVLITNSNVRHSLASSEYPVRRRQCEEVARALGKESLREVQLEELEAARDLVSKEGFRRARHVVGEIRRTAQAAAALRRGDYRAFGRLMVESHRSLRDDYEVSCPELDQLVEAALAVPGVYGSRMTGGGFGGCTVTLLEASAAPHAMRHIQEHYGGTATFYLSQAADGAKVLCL
M-phase phosphoprotein 8 (Homo sapiens), sequence (Q99549 whole entry, looked up): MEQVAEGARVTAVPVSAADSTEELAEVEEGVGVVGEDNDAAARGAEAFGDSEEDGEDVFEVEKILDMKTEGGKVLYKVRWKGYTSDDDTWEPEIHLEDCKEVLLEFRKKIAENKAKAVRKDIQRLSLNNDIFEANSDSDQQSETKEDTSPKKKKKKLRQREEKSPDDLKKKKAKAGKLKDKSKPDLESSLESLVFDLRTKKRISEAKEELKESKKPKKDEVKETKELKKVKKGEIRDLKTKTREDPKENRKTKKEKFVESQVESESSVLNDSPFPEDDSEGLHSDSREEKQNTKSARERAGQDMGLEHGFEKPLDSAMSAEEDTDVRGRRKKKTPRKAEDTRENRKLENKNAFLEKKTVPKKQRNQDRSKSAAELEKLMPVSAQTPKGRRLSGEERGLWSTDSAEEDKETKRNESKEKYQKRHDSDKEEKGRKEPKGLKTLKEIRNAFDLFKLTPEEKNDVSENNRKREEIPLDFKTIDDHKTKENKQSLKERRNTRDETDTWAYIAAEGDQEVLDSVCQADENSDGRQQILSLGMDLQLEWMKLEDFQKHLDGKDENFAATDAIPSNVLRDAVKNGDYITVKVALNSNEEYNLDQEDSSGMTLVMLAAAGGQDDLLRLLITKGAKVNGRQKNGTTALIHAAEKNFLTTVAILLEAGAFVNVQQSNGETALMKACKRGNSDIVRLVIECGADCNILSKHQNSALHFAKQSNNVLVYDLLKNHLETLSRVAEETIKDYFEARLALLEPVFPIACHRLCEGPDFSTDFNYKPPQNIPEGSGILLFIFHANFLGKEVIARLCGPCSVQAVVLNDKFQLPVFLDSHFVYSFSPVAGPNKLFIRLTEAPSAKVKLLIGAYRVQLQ

Take `N=C(CC(O)COc1ccccc1-c1ccccc1)N1CCCCC1` (stereo not given): the Potency entry in test [1] is “inactive”.

As to `CSc1ccc([C@H]2CN3CCC[C@H]3c3ccccc32)cc1`, in test [1], the Potency entry was “inactive”.

`CC(C)N1CCN(c2ccc(C(=O)c3c(-c4ccc(O)cc4)sc4cc(O)ccc34)cc2)CC1`: the Potency result in [1] and in [2] was “inactive” each time.

`Cc1ccc(OCC(O)C(C)NC(C)C)c2c1CCC2` (stereo not given): the result in test [3], in test [16], in test [18] and in [19] was inactive. The Potency result in test [4], in test [5], in test [6], in test [13], in [14] and in test [15] was “inactive” throughout. Also, the Potency entry in test [20] and in [1] was “inactive” each time. The Potency in test [7] is 2.82 µM (active); in [8], 2.82 µM (active); in [9], 11.2 µM (active); in test [10], 12.6 µM (active); in test [11], 1.58 µM (active); in test [12], 11.2 µM (active). In addition, the activation in test [17] is 2.81%.

`c1ncc(CCCC2CCNCC2)[nH]1`: the Potency entry in test [1] and in test [2] was “inactive” throughout.

For `COc1ccc(C2Sc3ccccc3N(CCN(C)C)C(=O)[C@@H]2OC(C)=O)cc1` (stereo not given in full), the Potency result in [1] and in test [2] was “inactive” each time.

In the case of `O=C(O)C1NCCN(C(=O)c2ccc3c(ccc4ccccc43)c2)C1C(=O)O` (stereo not given), the Potency entry in test [1] and in [2] was “inactive” throughout. Further, in test [21], the max response is 28.7%.
